According to paper PMC3218832:

target: RELA (p65) subunit of heterodimer;p50 subunit (Homo sapiens;Homo sapiens, UniProt Q04206;P19838 1-307;7-356); test: protein binding microarray; high values mean tight binding; conditions: dsDNA, one strand shown
Sequence (Q04206 1-307, chain 1 of 2): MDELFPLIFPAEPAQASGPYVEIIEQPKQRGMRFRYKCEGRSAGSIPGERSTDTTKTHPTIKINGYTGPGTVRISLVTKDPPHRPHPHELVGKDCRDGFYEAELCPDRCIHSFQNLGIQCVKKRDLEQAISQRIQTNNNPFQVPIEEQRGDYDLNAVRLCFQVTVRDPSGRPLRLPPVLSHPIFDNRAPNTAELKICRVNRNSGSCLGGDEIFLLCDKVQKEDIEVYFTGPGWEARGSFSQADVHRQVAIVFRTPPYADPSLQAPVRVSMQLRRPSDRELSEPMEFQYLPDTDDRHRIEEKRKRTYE
Sequence (P19838 7-356, chain 2 of 2): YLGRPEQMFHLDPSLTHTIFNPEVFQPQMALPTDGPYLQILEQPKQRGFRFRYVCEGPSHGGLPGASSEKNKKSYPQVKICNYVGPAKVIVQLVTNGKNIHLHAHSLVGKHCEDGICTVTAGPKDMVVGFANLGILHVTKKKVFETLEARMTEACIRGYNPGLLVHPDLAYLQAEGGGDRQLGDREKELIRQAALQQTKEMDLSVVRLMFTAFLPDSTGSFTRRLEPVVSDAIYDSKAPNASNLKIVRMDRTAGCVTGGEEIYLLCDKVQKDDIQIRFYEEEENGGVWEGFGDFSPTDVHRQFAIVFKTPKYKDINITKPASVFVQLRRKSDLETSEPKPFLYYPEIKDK

Sequence | binding signal [z-score]
CAATGTGTCCT | -0.926
CAGTTCTCCCT | 0.838
AAGGTACTCCC | 0.376
CAAGTTGTCCC | 0.421
GGAGGTATCCC | -0.519
AAGGGAATCCC | 1.16
CAATGTTCCCT | -0.019
AAATTACTCCC | 0.132
GAATTCGCCCT | -0.461
CAGAGACCCCC | 0.407
CGGTGAGCCCC | -0.0467
CGAGATACCCC | 0.439
CAGGGGATCCC | 1.73
CGGGAGATCCT | -0.217
GGAAATGTCCC | 1.27
GAGAGTATCCC | -0.602
CAAAGGCCCCC | 0.041
AGAGGTTCCCC | 1.54
CGAAAAATCCT | -0.584
CGGGTAGTCCC | 1.36

Sequence | binding signal [z-score]
GAGAGCCCCCC | 0.853
GAAGGCGTCCC | -0.134
CGATAGCTCCT | -1.07
AGAATGTTCCT | -0.64
AGAATCCCCCC | 2.66
AGAAACGTCCT | -0.997
GAAGTAATCCT | -1
AGGGACGTCCT | 0.549
CGAATACCCCT | 1.17
CAGAGCACCCT | -0.624
AAAGACTCCCT | 0.327
GAGATATCCCC | 1.33
AAAGTGATCCT | -1.3
AAGAGGTTCCT | -0.943
AGGTAATTCCT | 0.471
CAGGGATCCCC | 1.56
CGGTGTACCCT | -0.317
AAGATGCCCCC | 0.893
AAAATAACCCC | 1.03
